Test [1] can be described thus: Viability qHTS for spleen associated tyrosine kinase inhibitor (SYKi) naive MV4-11 cells (AID 1963823). Further: nearly all actives have a fitted effect of over 40% in size. Further: potency means the concentration at half of the fitted maximal effect. The conditions noted are these: MV4-11 AML viability, CellTiter-Glo luminescence, 72 h; series mostly up to 45 µM. The essentials: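 Seeding of 500 SYKi-naive MV4-11 cells per well onto pre-dispensed compounds preceded a 72 hr incubation at 37 C. Luminescent CellTiter-Glo signal, read after 10 min at room temperature, reflected viable cells.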

A short description of test [2]: Cellular viability qHTS for adrenocortical cancer (ACC) cell line SW-13 (AID 1963989). Further: nearly all actives have a fitted effect of over 65% in size. Further: potency means the concentration at half of the fitted maximal effect.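 On activity (max response): cells grown in serum-free medium with ITS supplement; on the % scale 0 is the no-effect control and ±100 the full control effect.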 Particulars: SW-13 ACC cells viability, CellTiter-Glo, 48 h; activity (max response): active compounds read low. In short, it runs like this:
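48 h treatment, SW-13 in ITS/DMEM serum-free; doses up to 46 uM; readout CellTiter-Glo luminescence; curve fit four-parameter logistic.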

Test [3] can be described thus: Cellular viability qHTS for adrenocortical cancer (ACC) cell line NCI-H295R (AID 1963990). Further: nearly all actives have a fitted effect of over 60% in size. Further: potency means the concentration at half of the fitted maximal effect. Particulars: CellTiter-Glo ATP luminescence, 48 h; series mostly up to 46.1 µM. In short, it runs like this: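 Compound titrations (up to 46 uM final) are applied to NCI-H295R cultures for 48 h at 37C. Viable cell number is estimated by CellTiter-Glo signal, normalised to DMSO and doxorubicin controls.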

Test [4] can be described thus: Viability qHTS for spleen associated tyrosine kinase inhibitor (SYKi) drug resistant MV4-11 cells (AID 1963824). Further: nearly all actives have a fitted effect of over 35% in size. Particulars: SYKi-resistant MV4-11 viability, CellTiter-Glo, 72 h; series mostly up to 45 µM. In short, it runs like this: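 SYK inhibitor-resistant MV4-11 AML cells, 500 per well, added to predispensed compounds and incubated 72 hr at 37 C, 5% CO2. Viability measured by CellTiter-Glo luminescence after 10 min at room temperature.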
For orientation: qHTS replaces the single test concentration by a dilution series.

Inconclusive results are not listed. Unmarked numbers belong to inactive results. Active and inactive are the calls of the source. The call rests on the fitted dose curve; in most records, active means well fitted curve in the direction sought with a large enough effect; inconclusive means small, poorly fitted or top-dose-only effect, or another doubt; inactive means no such curve, though single readings can be large; an effect the other way counts as inactive or inconclusive.

For `CC(C)(C)OC(=O)c1ncn2c1[C@@H]1CCCN1C(=O)c1c(Br)cccc1-2`, the Potency result in test [1] and in test [3] was “inactive” each time. In addition, the activity (max response) in test [2] was 2.94%.
`Cc1cccc(C)c1NC1=NCCCS1`: the Potency result in test [1] and in test [3] was “inactive” throughout. Further, in test [2], the activity (max response) is -0.0852%.
For `C=CCC1([C@H](C)CCC)C(=O)NC(=O)NC1=O`, the Potency result in test [1] and in test [3] was “inactive” each time. Besides, the activity (max response) in test [2] was -3.9%.
For the molecule `CN1C(=O)[C@@H](NC(=O)[C@H](CCC(F)(F)F)[C@H](CCC(F)(F)F)C(N)=O)N=C(c2ccccc2)c2ccccc21`, the Potency entry in test [1] and in test [3] was “inactive” throughout. The activity (max response) in test [2] was -2.32%.
`C[C@]12CCC(=O)C=C1CC[C@@H]1[C@@H]2CC[C@]2(C)C(=O)CC[C@@H]12`: the Potency result in test [1] and in test [3] was “inactive” each time. In addition, the activity (max response) in test [2] was -7.18%.
On to `C[C@@]12OC(=O)[C@]1([C@@H](O)[C@@H]1C=CCCC1)NC(=O)[C@@H]2CCCl`, for which the Potency in test [1] is 20.9 nM (active); in test [2], 501 nM (active); in test [3], 398 nM (active).
On to `COc1cccc2c1C(=O)c1c(O)c3c(c(O)c1C2=O)C[C@@](O)(C(=O)CO)CC3OC1CC(N2CCOC(OC)C2)C(O)C(C)O1` (stereo partly drawn), for which the Potency is 2.7 nM (active) in test [1], 100 nM (active) in test [2] and 50.1 nM (active) in test [3].
As to `NC(=O)CS(=O)C(c1ccccc1)c1ccccc1` (stereo not drawn), the Potency result in test [1] and in test [3] was “inactive” throughout.
On to `CC(C)(N)Cc1ccccc1Cl`, for which the Potency result in test [1] and in test [3] was “inactive” each time. The activity (max response) in test [2] was 5.36%.
Regarding `COc1cc2c(cc1O)C1(C)CCC(O)C(C)(C)C1CC2=O` (stereo not drawn), in test [4], the Potency entry was “inactive”.
As for `C[C@]12CC[C@H]3[C@@H](CCC4=CC(=O)CC[C@@H]43)[C@@H]1CC[C@@H]2O`, the Potency entry in test [1] and in test [3] was “inactive” throughout. For the same molecule, the activity (max response) in test [2] is 5.27%.
Turning to `Cc1c(N)nc([C@H](CC(N)=O)NC[C@@H](N)C(N)=O)nc1C(=O)N[C@H](C(=O)N[C@@H](C)[C@H](O)[C@@H](C)C(=O)N[C@@H](C(=O)NCCc1nc(-c2nc(C(=O)NCCC[S+](C)C)cs2)cs1)[C@@H](C)O)C(O[C@H]1O[C@H](CO)[C@H](O)[C@@H](O)[C@H]1O[C@H]1O[C@H](CO)[C@@H](O)[C@H](OC(N)=O)[C@@H]1O)c1cnc[nH]1` (stereo partly drawn), the Potency result in test [1] and in test [3] was “inactive” throughout. In test [2], the activity (max response) is -30.2%.

(Values after PubChem BioAssay (NCATS).)
